# Assay results published in PubChem BioAssay (NCI).
# About 79,000 compounds went through this panel and 15% of them were active in at least one assay; those are over-represented in the sample as a whole. Unmarked numbers belong to inactive results. Calls of active or inactive are those of the source. Rule as the data show it: active = growth inhibition above about 70%; inactive = the rest.
# Assays:
# [1] = NCI Yeast Anticancer Drug Screen. Data for the rad50 strain (AID 155);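 also: 0% = growth of vehicle-only cultures of the same strain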; conditions: S. cerevisiae rad50 strain growth inhibition; at 50.0 µM; active compounds read high
# Outline: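 Readout: growth inhibition relative to vehicle-treated cultures. Compound exposure was carried out in a genetically defined yeast strain deficient in DNA damage repair.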
# [2] = NCI Yeast Anticancer Drug Screen. Data for the mec2-1 strain (AID 157); conditions: S. cerevisiae mec2-1 strain, at 50.0 µM, active compounds read high
# Outline: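 Test agents were screened against the mec2-1 yeast strain, with defined DNA repair or cell cycle alteration. Growth was scored as inhibition against vehicle-only controls.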
# [3] = NCI Yeast Anticancer Drug Screen. Data for the sgs1 mgt1 strain (AID 161);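 also: 0% = growth of cultures given vehicle only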; conditions: S. cerevisiae sgs1 mgt1 strain, at 50.0 µM, active compounds read high
# Outline: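 Inhibition of yeast growth, normalised to vehicle-treated controls, is reported for a strain bearing genetic alterations in DNA damage repair.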
# [4] = NCI Yeast Anticancer Drug Screen. Data for the cln2 rad14 strain (AID 165);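 also: 0% = growth equal to vehicle treated cultures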; conditions: S. cerevisiae cln2 rad14 strain, at 50.0 µM, active compounds read high
# Outline: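 Growth of compound-exposed yeast (cln2 rad14 genotype) measured and expressed as inhibition relative to vehicle.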
# [5] = NCI Yeast Anticancer Drug Screen. Data for the bub3 strain (AID 167); conditions: S. cerevisiae bub3 mutant strain, at 50.0 µM, active compounds read high
# Outline: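 Readout: yeast growth inhibition, expressed relative to vehicle-only wells. The test organism is a mutant strain from a panel with lesions in DNA repair or checkpoint genes.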
# [6] = NCI Yeast Anticancer Drug Screen. Data for the mlh1 rad18 strain (AID 175); conditions: S. cerevisiae mlh1 rad18 strain growth inhibition; at 50.0 µM; active compounds read high
# Outline: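 In this whole-cell yeast screen, a strain with altered DNA damage repair is challenged with compound, and its growth is measured against matched vehicle-treated controls.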
SMILES,growth inhibition [1],growth inhibition [2],growth inhibition [3],growth inhibition [4],growth inhibition [5],growth inhibition [6]
Cc1ccn2c(=O)c(CCBr)c(C)nc2c1,12.8%,-4.65%,5.25%,13.8%,6.05%,2.25%
Nc1ncc(Cl)cn1,19.6%,-21.4%,8%,-25.2%,-22.3%,-23.6%
Cn1c(=O)c2nc(SC3CCCCC3)n(C)c2n(C)c1=O,-12.7%,-9.05%,-9.85%,-28.3%,4.5%,-15.3%
C=CC[N+](CCO)(CCO)CCCCCCCCCCCCCCCCCC,98.4% (active),99% (active),99.2% (active),96.1% (active),98.5% (active),97.8% (active)
CCOC(=O)N1Cc2cc3ccc(OC)cc3nc2C1,6%,-4.15%,-21.1%,-10%,-24.4%,3.9%
CC(C(=O)c1ccccc1)C(=O)c1ccccc1,-2.7%,-13%,-7.9%,-9.95%,-5.8%,-1.65%
CCCCC(ON=C(C)C)C(=O)OC (stereo not given),19.3%,31.6%,-10.2%,12.1%,1.25%,24.4%
CC(C)(C)[Si](C)(C)Oc1cc(CO)cc2c1cc(=N)o[n+]2[O-],-27.6%,-12.9%,-23.2%,-30.9%,-1.15%,-31.2%
CC(=N/N(C)c1ccccc1)/C(C)=N/N(C)c1ccccc1,19.1%,6.7%,3.7%,3.65%,4.35%,15.8%
O=CC(=O)c1ccc(F)cc1,-20.2%,-10%,-0.15%,-15.2%,-8.55%,2%
